Assay outcomes: PubChem BioAssay, several laboratories
TMEM16A inh: mouse TMEM16A channel inhibition, primary screen | Q8BHY3 | HEK293 TMEM16A/YFP iodide influx fluorescence, ionomycin | normalized B-score (activity score, 25-100; higher = stronger inhibition) at 10 µM | actives 1.2% (n = 310,000) | AID 588511;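 active = ratio plate-corrected score three or more library SD toward inhibition, starting fluorescence score within five deviations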;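 also: score derived from kinetic fluorescence span divided by baseline fluorescence per well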
GPR7 antagonist: blocks human GPR7 receptor signaling. P48145. GPR7-expressing cells, fluorescence antagonist assay. inhibition, % at 4.4 µM. actives 1.1% (n = 290,000). AID 1861; in the data active = inhibition above about 16%, passing the limit was not always enough;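 also: cells stimulated with the agonist NPW; 0% = agonist with vehicle and 100% = vehicle without agonist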
ANO1 activ: mouse TMEM16A channel activation, primary screen; Q8BHY3; HEK293 TMEM16A/YFP-H148Q/I152L, iodide quench fluorescence; stronger effect = lower value; B-score at 10 µM; actives 0.3% (n = 340,000); AID 623877;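 active = fluorescence-ratio B-score plate-corrected deviation score at least 3 library SD below zero, with starting fluorescence score within 5 deviations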;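 also: channel opened by trigger with iodide after compound preincubation; score built on the fluorescence ratio of max minus min over baseline; more negative score means more quench and so TMEM16A activation or potentiation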
Kir21 inh: Kir2.1 (mouse) channel inhibition; HEK293-Kir2.1, FluxOR thallium flux fluorescence; stronger effect = lower value; B-score at 10 µM; actives 0.85% (n = 310,000); AID 1672;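 active = fluorescence ratio B-score at or below minus 3 SD of library scores, with starting-brightness B-score within 2 SD, cut at about -4.2 in these data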;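 also: channel flux triggered by added potassium and thallium sulfate stimulus; B-score of peak minus minimum fluorescence over baseline after thallium stimulus; more negative B-score means stronger Kir2.1 block with less thallium influx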
CHT allo act: allosteric activators of human choline transporter CHT; Q9GZV3; CHT-expressing cells, membrane potential dye, choline EC20; stronger effect = higher value; LV-AA mutant CHT in HEK293 cells; B-score at 10 µM; actives 0.49% (n = 310,000);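 active = initial fluorescence not abnormally high and integrated response B-score, plate-corrected, over 3 SD above library mean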
Target sequence (Q9GZV3 whole entry, looked up): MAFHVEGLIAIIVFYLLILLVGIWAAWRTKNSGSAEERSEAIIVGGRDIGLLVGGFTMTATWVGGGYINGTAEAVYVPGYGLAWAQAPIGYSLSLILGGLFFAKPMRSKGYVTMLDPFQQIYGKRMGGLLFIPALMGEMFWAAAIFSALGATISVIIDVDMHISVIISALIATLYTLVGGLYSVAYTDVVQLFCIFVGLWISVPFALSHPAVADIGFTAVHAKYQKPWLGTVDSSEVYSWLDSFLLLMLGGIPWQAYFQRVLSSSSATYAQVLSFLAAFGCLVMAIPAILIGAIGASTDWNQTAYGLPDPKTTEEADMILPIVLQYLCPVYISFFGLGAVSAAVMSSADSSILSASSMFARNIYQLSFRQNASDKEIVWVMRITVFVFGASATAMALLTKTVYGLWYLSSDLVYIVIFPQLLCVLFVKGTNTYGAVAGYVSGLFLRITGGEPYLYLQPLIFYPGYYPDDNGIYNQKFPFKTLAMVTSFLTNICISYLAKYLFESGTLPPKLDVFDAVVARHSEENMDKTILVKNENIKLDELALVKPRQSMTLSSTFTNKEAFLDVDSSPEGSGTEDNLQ
CHT inh: inhibitors of human choline transporter CHT | Q9GZV3 | CHT-expressing cells, membrane potential dye, choline response; stronger effect = lower value | B-score at 10 µM | actives 0.86% (n = 310,000);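 active = B-score over 3 SD under the library average, and starting fluorescence ratio not unusually high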;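 also: choline stimulus applied at its EC90 after an EC20 pre-addition; B-score computed on integrated fluorescence ratio after choline addition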
CHT block conf: human CHT inhibition, confirmatory screen | shares compounds with CHT inh | CHT-expressing cells, choline membrane potential dye; LV-to-AA substituted CHT, HEK293 cells | CHT activity remaining % of control (stronger effect = lower value), % at 10 µM | actives 70% (n = 2,400) | AID 493221;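 active = choline transporter activity left, mean of duplicates at 10 µM, below buffer-only control mean minus 3 SD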;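 also: depolarization triggered by choline at its EC90 following an EC20 pre-addition; 0% = hemicholinium-3 full block and 100% = buffer-only control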
HEK293 MPD ctr: counter-screen for CHT inhibitors: effect in parental HEK293 cells | membrane potential dye, choline response; active = decrease or increase beyond buffer ±3SD | actives 4% (n = 2,400) | shares compounds with CHT inh | membrane potential ratio readout (active if shifted either direction beyond buffer ±3SD; no single direction) at 10 µM;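 also: parental cells lack the transporter so any hit is non-specific; ratio is peak minus trough fluorescence over baseline after EC90 choline challenge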
* marks the source's active call; other numbers are inactive results; i = inactive; / = not tested or not shown. Rows were chosen to be rich in hits. Some 3.7% of all compounds tested hit in one or more screens of this group.

SMILES	TMEM16A inh	GPR7 antagonist	ANO1 activ	Kir21 inh	CHT allo act	CHT inh	CHT block conf	HEK293 MPD ctr
CCOC(=O)N1CCN(C(=O)CCCn2c(=S)[nH]c3ccsc3c2=O)CC1	i	-12	i	-0.46	i	-12*	6.4%*	i
Cc1csc(NC(=O)CSc2nnc(-c3ccoc3C)n2Cc2ccco2)n1	i	-10	i	-1.8	i	-5.3*	i	i
O=C(Cn1ncc2c1-c1ccccc1OC2)N(Cc1ccco1)C1CCCCC1	i	-1	i	2.3	i	-4.9*	i	i
O=C(C1=C[C@@H](c2ccccc2)C[C@@H](OCCCCO)O1)N1CCOCC1	100*	15	i	1.4	i	-10*	i	i
Cc1csc(NC(=O)CSc2nnc(-c3ccoc3C)n2CCc2ccccc2)n1	i	-4	i	-2.5	i	i	/	/
COc1ccc(S(=O)(=O)NCc2ccc(C(=O)N3CCN(Cc4ccccc4)CC3)cc2)cc1	i	-1	i	-4	i	i	/	/
O=S(Cc1ccccc1)CC(O)(c1ccccc1)c1ccccc1 (stereo unspecified)	i	9	i	0.2	i	-5.1*	i	i
NC(=S)N/N=C1/CCSc2ccc3ccccc3c21	i	-11	i	-0.17	i	-5.6*	68%*	i
C=CCNc1nc(C)c(C(C)=O)cc1C#N	i	-11	i	0.81	i	i	/	/
COC(=O)c1ccccc1NC(=O)CSc1nc2cccnc2n1C	i	4	i	-0.82	i	-5.9*	i	i
COc1cc(C(CCN2CCCC2)c2c(OC)cc(OC)c3ccc(=O)oc23)cc(OC)c1OC (stereo unspecified)	i	/	i	1.8	i	i	/	/
CCOc1cc(/C=N/NC(=O)CN2CCCCC2)ccc1OCc1cccc(Cl)c1	i	4	i	-4.7*	i	-6.6*	49%*	i
CCCCNC(=O)O/N=C(\N)CS(=O)(=O)C(C)(C)C	i	-14	i	-0.41	i	i	/	/
O=S(=O)(c1ccccc1F)N1CCN(CCc2ccccc2)CC1	i	-6	i	1.4	i	-6.8*	48%*	i
CCOc1ccc(NC(=O)CCC(=O)NNC(=O)c2ccc(Br)o2)cc1	i	-12	i	0.88	i	i	/	/
N#CCCN(CCN1CCCC1)S(=O)(=O)c1ccc(-c2ccc([N+](=O)[O-])cc2)cc1	i	-10	i	0	i	i	/	/
C/C(=N\N=C(N)N)c1ccc(Cl)cc1Cl	i	9	i	-7.2*	i	-7.5*	16%*	i
CCOc1ccc(S(=O)(=O)Nc2cccc(C(=O)NCC(c3ccccc3)N(C)C)c2)cc1 (stereo unspecified)	i	/	i	-1.6	i	-7.6*	16%*	i
CCOC(=O)c1c(-c2ccccc2)csc1NC(=O)CCN1C(=O)c2ccccc2C1=O	i	-10	i	-1.8	i	i	/	/
O=C(CN1CCN(c2ccccc2)CC1)Nc1scc2c1c(=O)oc1ccccc12	i	-9	i	0.91	i	i	/	/
Cc1noc(C)c1COC(=O)CNC(=O)c1cccc(F)c1	i	-7	i	0.04	i	i	/	/
COc1ccccc1CNCc1ccc(C)cc1	i	-3	i	-1.7	i	i	/	/
CCC(CC)c1nnc(NC(=O)c2cccc(S(=O)(=O)N3CCc4ccccc43)c2)s1	i	-18	i	1.1	i	i	/	/
